The campaign covered roughly 100,000 compounds. About 770 (0.77%) were called active. The full list was thinned out, with actives kept by preference. Unmarked numbers belong to inactive results. Cut-off read from the data, not from the text of the source: active = inhibition above about 50%; inactive = the rest.
target: Gag-Pol polyprotein (Human immunodeficiency virus type 1 group M subtype B (isolate HXB2)) (UniProt P04585); assay: RNase H inhibition, HIV 1 Gag Pol polyprotein, FRET biochemical assay, screening (AID 372); conditions: HIV-1 RT RNase H, FRET RNA/DNA substrate fluorescence; at 10 µM; stronger effect = higher value

First: CCOC(=O)/C(=N/Nc1cccc(C)c1)c1csc(N)n1
Second: CCOC(=O)c1ccc(NC(=O)Nc2nc(-c3ccccc3)cs2)cc1
The inhibition of the first is higher: 10% for the first, 0% for the second.

First: COc1ccc(/C=C/C(=O)Oc2ccc3c(c2)C(C)=CC(C)(C)N3)cc1
Second: COc1ccc(/C=C2\SC(=O)N(c3c(C)n(C)n(-c4ccccc4)c3=O)C2=O)cc1
The inhibition of the first is higher: 16% for the first, 0% for the second.

Going from `O=C(N=Nc1c(O)n(CN2CCCCC2)c2ccccc12)c1ccncc1` to `O=C(CSCc1cccc(Br)c1)N=Nc1c(O)[nH]c2ccccc12`, the inhibition rises from 0% to 16%.

Going from `CC1(C)NC(=O)N(CC(O)CN(c2cccc([N+](=O)[O-])c2)S(=O)(=O)c2ccccc2)C1=O` (stereo unspecified) to `Cc1c(N2C(=O)/C(=C/c3cccc([N+](=O)[O-])c3)SC2=S)c(=O)n(-c2ccccc2)n1C`, the inhibition rises from 0% to 13%.

Going from `S=C(Nc1ccccc1)N1CCN(C(=S)Nc2ccccc2)CC1` to `S=C(Nc1cccc2ccccc12)N1CCN(C(c2ccccc2)c2ccccc2)CC1`, the inhibition falls from 9% to 5%.

Compared with `Cc1c(N2C(=O)S/C(=C\c3ccc([N+](=O)[O-])cc3)C2=O)c(=O)n(-c2ccccc2)n1C`, `Cc1c(N2C(=O)S/C(=C\c3ccccc3)C2=O)c(=O)n(-c2ccccc2)n1C` is lower in inhibition: 3% for the first, 0% for the second.

Going from `Cc1ncc(CO)c(/C=N/Nc2ccccc2)c1O` to `CC(C)Cc1ccc(-c2csc(/C(C#N)=C/Nc3ccccc3)n2)cc1`, the inhibition falls from 13% to 0%.

First: O=C(N/N=C/c1ccc(O)c(Br)c1)c1cccc(Br)c1
Second: Oc1cccc(/C=N/Nc2nc(-c3ccc(Br)cc3)cs2)c1
The inhibition of the first is lower: 0% for the first, 16% for the second.

`COc1ccc(NC(=O)c2sc3cc(C)ccc3c2Cl)c(OC)c1` and `COc1cc([N+](=O)[O-])ccc1NC(=S)NC(=O)c1ccccc1` are the same in inhibition: 3% for the first, 3% for the second.

Going from `Cc1ccn2c(-c3csc(Nc4ccc(O)cc4)n3)c(C)nc2c1` to `Cc1cccc(N2C(=O)c3ccc(-c4nc5ccccc5c(=O)o4)cc3C2=O)c1`, the inhibition rises from 8% to 37%.

First: CCC1CCCCN1S(=O)(=O)c1ccc(Cl)c([N+](=O)[O-])c1 (stereo unspecified)
Second: O=C(O)C1Nc2c(cccc2[N+](=O)[O-])C2C=CCC12 (stereo unspecified)
The inhibition of the first is lower: 12% for the first, 17% for the second.

First: Cc1cccc(N2C(=O)c3ccc(-c4nc5ccccc5c(=O)o4)cc3C2=O)c1C
Second: Cc1ccccc1N1C(=O)c2ccc(-c3nc4ccccc4c(=O)o3)cc2C1=O
The inhibition of the first is higher: 10% for the first, 2% for the second.

Compared with `Cc1ccc(N2C(=O)c3ccc(-c4nc5ccccc5c(=O)o4)cc3C2=O)c(C)c1`, `Cc1cc(C)cc(NS(=O)(=O)c2ccc3ccccc3c2)c1` is higher in inhibition: 5% for the first, 14% for the second.

Going from `O=C1C(=O)N(c2cccnc2)C(c2ccc(F)cc2)/C1=C(\O)c1ccc(Cl)cc1` (stereo unspecified) to `O=C1c2ccccc2NC(c2ccccc2O)N1Cc1ccco1` (stereo unspecified), the inhibition rises from 2% to 5%.

Compared with `CCCC(=O)N1c2c(C)cccc2C(Nc2ccccc2C)CC1C` (stereo unspecified), `O=S(=O)(Nc1cccc(I)c1)c1ccccc1` is lower in inhibition: 12% for the first, 0% for the second.

Going from `COC(=O)c1c(NC(=O)c2c(F)c(F)c(F)c(F)c2F)sc2c1CCCCC2` to `Cc1ccc(-c2c3c([nH]c(=S)c2C#N)CCCC3)o1`, the inhibition falls from 26% to 8%.

Compared with `O=c1c(C=NCC2CCCO2)c(C(F)(F)F)[nH]n1-c1nc2ccccc2s1` (stereo unspecified), `Brc1ccc(N2COc3ccc4ccccc4c3C2)cc1` is higher in inhibition: 0% for the first, 18% for the second.

First: Oc1c(Br)cc(Cl)cc1/C=C/c1ccc2cccc(O)c2n1
Second: O=S(=O)(Nc1cccc(F)c1)c1ccc2ccccc2c1
The inhibition of the first is lower: 15% for the first, 27% for the second.

First: Cc1ccc2c(c1)C1C=CCC1C(C(=O)O)N2 (stereo unspecified)
Second: O=C(O)C1Nc2ccc(F)cc2C2C=CCC12 (stereo unspecified)
The inhibition of the first is higher: 27% for the first, 12% for the second.

First: O=C(c1ccccc1)c1cc(Cl)cc2c1NC(C(=O)O)C1CC=CC21 (stereo unspecified)
Second: NC(=O)c1cccc2c1NC(C(=O)O)C1CC=CC21 (stereo unspecified)
The inhibition of the first is higher: 30% for the first, 22% for the second.

Compared with `O=C(O)C1Nc2c(I)cccc2C2C=CCC12` (stereo unspecified), `CCOC(=O)c1ccc2c(c1)C1C=CCC1C(c1ccc(Br)cc1)N2` (stereo unspecified) is higher in inhibition: 30% for the first, 31% for the second.

Going from `CCOc1cc(/C=C2\SC(N)=NC2=O)ccc1OCCOc1ccc(Cl)c(C)c1` to `Cc1ccc(Cc2cnc(NC(=O)c3ccc(Br)cc3)s2)cc1`, the inhibition falls from 30% to 0%.

Compared with `COc1cccc(C(=O)Nc2ccc(-c3ccc(NC(=O)c4cccc(OC)c4)cc3)cc2)c1`, `O=C(Nc1ccc(-c2cnc(-c3ccc(NC(=O)c4ccccc4)cc3)nc2)cc1)c1ccccc1` is lower in inhibition: 2% for the first, 0% for the second.

Compared with `Cc1cc(C)c(OCCCCN2CCC(C)CC2)c(C)c1`, `N#Cc1c(N)c(C#N)c(-c2ccco2)c2c1CCCC2` is lower in inhibition: 10% for the first, 4% for the second.

`O=S(=O)(Nc1cccc(C(F)(F)F)c1)c1ccc(F)cc1` and `COc1ccc(S(=O)(=O)Nc2cccc(C(F)(F)F)c2)cc1` are the same in inhibition: 0% for the first, 0% for the second.

`O=S(=O)(Nc1ccc(Nc2ccccc2)cc1)c1ccc2ccccc2c1` and `Cc1ccc(C(=O)Nc2ccc(I)cc2)o1` are the same in inhibition: 0% for the first, 0% for the second.

For `S=C(Nc1ccccc1)N1CCN(C(c2ccccc2)c2ccccc2)CC1`, the inhibition was 56% (active).
`Cc1c(N2C(=O)S/C(=C\c3cccc([N+](=O)[O-])c3)C2=O)c(=O)n(-c2ccccc2)n1C` was tested, and the inhibition was 59% (active).
In the case of `Cc1c(N2C(=O)S/C(=C\c3ccc(N(C)C)cc3)C2=O)c(=O)n(-c2ccccc2)n1C`, the inhibition is reported as 67% (active).
For `Cc1cc(Br)ccc1N1C(=O)c2ccc(-c3nc4ccccc4c(=O)o3)cc2C1=O`, the inhibition was 59% (active).
With `Cc1cc(C)c(N2C(=O)c3ccc(-c4nc5ccccc5c(=O)o4)cc3C2=O)c(C)c1` the inhibition was 54% (active).
For `COc1cccc(C(=O)Nc2ccc(-c3cnc(-c4ccc(NC(=O)c5cccc(OC)c5)cc4)nc3)cc2)c1`, the inhibition was 50% (active).
For `N#Cc1c(-c2ccco2)c2c([nH]c1=S)CCCC2`, the inhibition was 63% (active).
`O=S(=O)(Nc1cccc(Br)c1)c1ccc2ccccc2c1` was tested, and the inhibition was 50% (active).
`O=S(=O)(Nc1cccc(I)c1)c1ccc2ccccc2c1` was tested, and the inhibition was 52% (active).

From PubChem BioAssay AID372 (MTDP, 2006)
